Data published in the supplement of paper PMC13380429.

test system: Vero E6 infected with SARS-CoV-2; assay: inhibition of SARS-CoV-2 cytopathic effect; higher = more antiviral protection, active = above 15; details: 100 nM; 48 h

| Structure (SMILES) | inhibition of SARS-CoV-2 cytopathic effect |
| --- | --- |
| Cc1cnc(Nc2ccc(N3CCN(C)CC3)cc2)nc1Nc1cccc(S(=O)(=O)NC(C)(C)C)c1 | 0.51% (inactive) |
| CC[C@H](C)[C@@H]1NC(=O)[C@H](Cc2ccc(O)cc2)NC(=O)[C@@H](N)CSSC[C@@H](C(=O)N2CCC[C@H]2C(=O)N[C@@H](CC(C)C)C(=O)NCC(N)=O)NC(=O)[C@H](CC(N)=O)NC(=O)[C@H](CCC(N)=O)NC1=O [oxytocin] | 3.52% (inactive) |
| CCN(C(C)=O)c1cccc(-c2ccnc3c(C#N)cnn23)c1 | -2.79% (inactive) |
| CC1Sc2c(C(=O)O)c(=O)c3cc(F)c(N4CCNCC4)cc3n21 (stereo not given) [ulifloxacin] | -3.62% (inactive) |
| COc1cc(OC)c(/C=C/S(=O)(=O)Cc2ccc(OC)c(OP(=O)(O)O)c2)c(OC)c1 [briciclib] | -1.04% (inactive) |
| Cc1ccc(/C=C2\CNC/C(=C\c3ccc(C)cc3)C2=O)cc1 | -0.54% (inactive) |
| CC[C@H](C)C[C@H](C)CCCCCCCCC(=O)N[C@H]1C[C@@H](O)[C@@H](NCCN)NC(=O)[C@@H]2[C@@H](O)CCN2C(=O)[C@H]([C@H](O)CCN)NC(=O)[C@H]([C@H](O)[C@@H](O)c2ccc(O)cc2)NC(=O)[C@@H]2C[C@@H](O)CN2C(=O)[C@H]([C@@H](C)O)NC1=O [caspofungin] | -1.58% (inactive) |
| NC(=O)c1ccccc1O [salicylamide] | 5.65% (inactive) |
| COc1ccc(-c2nc(C(=O)N3CCN(C)CC3)sc2-c2ccc(OC)cc2)cc1 | -0.57% (inactive) |
| O=C(NC(=O)c1c(F)cccc1F)Nc1cc(Cl)c(OC(F)(F)C(F)C(F)(F)F)cc1Cl (stereo not given) [lufenuron] | -1.16% (inactive) |
| Cc1onc(-c2ccccc2)c1-c1ccc(S(N)(=O)=O)cc1 [valdecoxib] | -0.48% (inactive) |
| O=C(O)CNC(=O)c1ccccc1 [hippuric-acid] | 3.97% (inactive) |
| CC(=O)c1ccc2c(c1)N(CCCN1CCC(CCO)CC1)c1ccccc1S2 [piperacetazine] | 1.55% (inactive) |
| Cn1c(=O)c(F)c(Nc2ccc(I)cc2F)c2c(=O)n(C[C@@H](O)CO)cnc21 | -11% (inactive) |
| CC(C)Oc1ccc(-c2nc(-c3cccc4c3CC[C@H]4NCCC(=O)O)no2)cc1C#N | 0.51% (inactive) |
| CCOc1nc2cccc(C(=O)OC(C)OC(=O)OC3CCCCC3)c2n1Cc1ccc(-c2ccccc2-c2nn[nH]n2)cc1 (stereo not given) [candesartan-cilexetil] | -1.43% (inactive) |
| CC(C)(C)CC(C)(C)c1ccc(OCCOCC[N+](C)(C)Cc2ccccc2)cc1 [benzethonium] | -12.9% (inactive) |
| COc1ccc(NC(=O)c2ccc(-c3ccc(-c4noc(C)n4)cc3C)cc2)cc1OCCN(C)C | -0.42% (inactive) |
| CCCn1cnc2c1c(=O)n(CCCCC(C)=O)c(=O)n2C [propentofylline] | 1.32% (inactive) |
| Cc1cc(C)c(CNC(=O)c2cc(-c3ccc(CN4CCOCC4)cc3)cc3c2cnn3C2CCCC2)c(=O)[nH]1 | 1.14% (inactive) |
| CC(C)CN(C[C@@H](O)[C@H](Cc1ccccc1)NC(=O)O[C@H]1CCOC1)S(=O)(=O)c1ccc(N)cc1 [amprenavir] | -0.29% (inactive) |
| CN(C)CCCCSC(=N)N | -2.41% (inactive) |
| Cc1cccc(C)c1NC(=O)c1ccccc1C(=O)O [ftaxilide] | -1.2% (inactive) |
| O=C(/C=C/c1ccc2c(c1)OCO2)N1CCCCC1 [ilepcimide] | 1.04% (inactive) |
| Oc1ccc(Nc2nc(-c3ccc(Cl)cc3)cs2)cc1 | 2.65% (inactive) |
| N#Cc1cc2c(OCC(O)CN3CCN(C(c4ccccc4)c4ccccc4)CC3)cccc2[nH]1 (stereo not given) | 0.3% (inactive) |
| CC[C@H]1[C@@H](O)[C@@H]2[C@H](CC[C@]3(C)[C@@H]([C@H](C)CCC(=O)O)CC[C@@H]23)[C@@]2(C)CC[C@@H](O)C[C@@H]12 [obeticholic-acid] | 1.03% (inactive) |
| O=C(COc1ccc(Cl)cc1)N1CCN(Cc2ccc3c(c2)OCO3)CC1 [fipexide] | 1.92% (inactive) |
| CCC(CC)COC(=O)[C@H](C)N[P@](=O)(OC[C@H]1O[C@@](C#N)(c2ccc3c(N)ncnn23)[C@H](O)[C@@H]1O)Oc1ccccc1 [Remdesivir] | 1.51% (inactive) |
| N=C(N)NC(=N)Nc1ccccc1 [1-phenylbiguanide] | 0.97% (inactive) |
